Measured values: PubChem BioAssay
Values without a mark were called inactive. No rule for the calls is given here. Where a SMILES comes first, the peptide text is derived from it. [ ]: non-standard residue; d: D form. The star is where a group is joined. ξ: configuration not given here. Piv = CC(C)(C)C(=O)*; ξNva = CCCC(N)C(=O)O

What follows are molecules tested against Pantothenate synthetase (Mycobacterium tuberculosis (strain ATCC 25618 / H37Rv)) (UniProt P9WIL5) (assay: Coupled enzyme confirmation of inhibitors against recombinant Mtb PanC (AID 375;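 also: 0% = full reaction with vehicle and 100% = no enzyme background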)). Conditions: coupled enzyme assay; at 10 µM, hits give high values.
Sequence of Pantothenate synthetase (Mycobacterium tuberculosis (strain ATCC 25618 / H37Rv)) (P9WIL5 whole entry, looked up): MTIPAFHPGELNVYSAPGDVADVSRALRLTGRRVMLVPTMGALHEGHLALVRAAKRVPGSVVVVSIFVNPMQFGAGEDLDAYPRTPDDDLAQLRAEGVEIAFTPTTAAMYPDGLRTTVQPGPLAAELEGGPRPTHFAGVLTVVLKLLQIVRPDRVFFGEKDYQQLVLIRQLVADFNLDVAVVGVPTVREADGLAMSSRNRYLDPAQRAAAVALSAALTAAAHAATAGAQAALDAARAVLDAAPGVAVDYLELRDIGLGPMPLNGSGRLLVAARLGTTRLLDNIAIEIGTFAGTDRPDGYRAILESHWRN

SMILES	inhibition
CCOC(=O)COc1ccc(C2NC(C(=O)O)CS2)cc1 (stereo not given)	0%
CCCC(NC(=O)CNC(=O)C(C)(C)C)C(=O)O (stereo not drawn) (Piv-Gly-[ξNva]-OH)	0%
CCCCOC(=O)Nc1nc2ccc(OC)cc2s1	5%
Cn1c(/C(C#N)=C/Nc2ccccn2)nc2ccccc21	0%
O=C(OCN1C(=O)c2ccccc2C1=O)C1CCCCC1	1%
O=S(=O)(NCc1ccco1)c1cccc2cccnc12	1%
CCCCCC(=O)O[C@]1(C(C)=O)CC[C@H]2[C@@H]3CCC4=CC(=O)CC[C@]4(C)[C@H]3CC[C@@]21C	0%
COc1cccc(-c2csc(N3CCN(CC(=O)Nc4ccc5c(c4)OCO5)CC3)n2)c1	0%
CN(C)c1nc(Oc2ccc(=O)n(C)n2)nc(N2CCOCC2)n1	0%
CC(C)C(NC(=O)c1ccc(S(=O)(=O)N2CCOCC2)cc1)c1nc2ccccc2[nH]1 (stereo not given)	0%
N#C/C(C(=O)c1ccccc1)=C1/CCCN1	3%
N#CCc1nc2c3c4c(sc3ncn2n1)CCCC4	7%
Cc1c(NC(=O)C2CCCCN2S(=O)(=O)c2ccc(Cl)cc2)c(=O)n(-c2ccccc2)n1C (stereo not given)	0%
COC(=O)c1cc(S(=O)(=O)N2CCOCC2)c(N2CCOCC2)cc1N1CCOCC1	2%
O=C(COc1nnnc2ccccc12)N1CCCc2ccccc21	0%
CCOC(=O)c1oc2ccccc2c1NC(=O)c1cccc(OC)c1OC	0%
c1ccc(N2CCN(Cc3cn4cccnc4n3)CC2)cc1	3%
COc1cccc(Oc2ccc(N)cc2)c1	0%
CC(C)C(C(=O)Nc1ccc2c(c1)OCO2)N1C(=O)c2ccccc2C1=O (stereo not given)	0%
CCc1cccc(NC(=O)C2CCCN(S(=O)(=O)c3c(C)[nH]c(=O)[nH]c3=O)C2)c1 (stereo not given)	4%

SMILES	inhibition
CN(C(=O)c1ccncc1)C1CC(C)(C)N(O)C(C)(C)C1	0%
CCOC(=O)/N=C(/NC(=O)Nc1ccc(C(=O)OCC)cc1)OC	0%
CCN1CCN(S(=O)(=O)c2ccc(S(=O)(=O)N(CC)Cc3ccccc3)cc2)CC1	7%
COC(=O)Nc1ccc(S(=O)(=O)N2CCCCCC2)cc1	0%
O=C1CC(c2ccccc2)n2nc(NC(=O)c3ccccn3)nc2N1 (stereo not given)	0%
Cc1cc(C)cc(NS(=O)(=O)c2ccc3[nH]c(=O)[nH]c3c2)c1	0%
O=C(c1ccco1)N1CCN(c2c(-c3ccccc3)c3cc(Cl)ccc3[nH]c2=O)CC1	5%
CC(CN1CCCCC1)OC(=O)c1ccc(Cl)cc1Cl (stereo not given)	0%
CCc1ccc(N(CC(=O)NC2CCCC2)S(=O)(=O)c2c(C)noc2C)cc1	1%
O=C(NCCC1=CCCCC1)C1CC(=O)N(C2CCCCCC2)C1 (stereo not given)	2%
CCCC(=O)Nc1cccc(NC(=O)CN2CCN(c3ccccc3OC)CC2)c1	0%
Cc1ccc2nc(C(F)(F)F)c(C#N)c(N)c2c1	7%
O=C(Nc1ccc(N2CCCC2)cc1)c1cccc(F)c1	4%
O=C(C1CC1)N1CCc2cc(Br)cc(S(=O)(=O)N3CCOCC3)c21	3%
CN(CC(O)COc1ccc(OCC(O)CN(C)C2CCCCC2)cc1)C1CCCCC1 (stereo not given)	4%
CCOc1ncccc1C(=O)Nc1ccc2c(C)cc(=O)oc2c1	7%
O=C(c1cccc2ccccc12)N1CCC(N2CCN(c3ccccc3)CC2)CC1	0%
O=C(Oc1ccc2c(c1)CCC2)N1CCOCC1	0%
CCOc1ccc(C2/C(=C(/O)c3ccc(OC)cc3)C(=O)C(=O)N2c2cc(C)on2)cc1OC (stereo not given)	0%
COc1ccc(CN2CC(C(=O)NCCCOC(C)C)CC2=O)cc1 (stereo not given)	3%
